Measurements: PubChem BioAssay (NCI)
About 79,000 compounds went through this panel and 15% of them were active in at least one assay; those are over-represented in the sample as a whole. Cut-off read from the data, not from the text of the source: active = growth inhibition above about 70%; inactive = the rest.

Tests used:
[1] = NCI Yeast Anticancer Drug Screen. Data for the rad50 strain (AID 155);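 note: 0% = growth of vehicle-only cultures of the same strain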; conditions: S. cerevisiae rad50 strain growth inhibition; at 50.0 µM; stronger effect = higher value
In short: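 Genetically altered yeast (DNA repair pathway); compound treatment; growth inhibition vs vehicle ctrl.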

[2] = NCI Yeast Anticancer Drug Screen. Data for the mec2-1 strain (AID 157); conditions: S. cerevisiae mec2-1 strain, at 50.0 µM, stronger effect = higher value
In short: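 Strain: mec2-1 (DNA repair/cell cycle alteration). Compound exposure, then growth measured; inhibition expressed relative to vehicle.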

[3] = NCI Yeast Anticancer Drug Screen. Data for the sgs1 mgt1 strain (AID 161);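 note: 0% = growth of cultures given vehicle only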; conditions: S. cerevisiae sgs1 mgt1 strain, at 50.0 µM, stronger effect = higher value
In short: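 Inhibition of yeast growth, normalised to vehicle-treated controls, is reported for a strain bearing genetic alterations in DNA damage repair.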

[4] = NCI Yeast Anticancer Drug Screen. Data for the bub3 strain (AID 167); conditions: S. cerevisiae bub3 mutant strain, at 50.0 µM, stronger effect = higher value
In short: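 Yeast carrying a defined mutation is treated with each compound, and growth is compared with that of vehicle-exposed cells to give inhibition.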

[5] = NCI Yeast Anticancer Drug Screen. Data for the mlh1 rad18 strain (AID 175); conditions: S. cerevisiae mlh1 rad18 strain growth inhibition; at 50.0 µM; stronger effect = higher value
In short: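 Read-out is yeast growth inhibition, calculated against vehicle-only controls. The compound was applied to a strain engineered with DNA damage repair alterations.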

[6] = NCI Yeast Anticancer Drug Screen. Data for the cln2 rad14 strain (AID 165);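 note: 0% = growth equal to vehicle treated cultures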; conditions: S. cerevisiae cln2 rad14 strain, at 50.0 µM, stronger effect = higher value
In short: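 Compounds are applied to the cln2 rad14 yeast strain, and growth is then compared with that of vehicle-treated cultures to give inhibition.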

Measured: growth inhibition

O=C(NCCc1c[nH]c2ccccc12)C(F)(F)F
inactive: [1] -15.8% | [2] 7.6% | [3] 18.2% | [4] 29.2% | [5] 0.3%

O=[N+]([O-])c1cccc(NSNc2cccc([N+](=O)[O-])c2)c1
inactive: [1] 18.1% | [2] 23.9% | [3] 25.6% | [4] 6.45% | [5] 11%

CCOC(=O)C(=O)Nc1c(C)cccc1CC
inactive: [1] 0.15% | [2] -4.1% | [3] -5.05% | [4] 6.2% | [5] -1.05%

O=C1/C(=C/c2ccc(Br)cc2)CCC/C1=C\c1ccc(Br)cc1
inactive: [1] 24.2% | [2] 13% | [3] 0.25% | [4] -11.9% | [5] 13.9%

CC(=O)n1c(=O)c2cc3c(=O)n(-c4cccc(C#N)c4)c(=O)c3cc2c1=O
inactive: [1] -25.4% | [2] -19.4% | [3] 9.65% | [4] 4.8% | [5] -9.65%

CC(=O)n1nnc(CC#N)c1-c1ccccc1
inactive: [1] 20.4% | [2] 7.5% | [3] 2.65% | [4] -23.2% | [5] -15.3%

CCOC(=O)c1nc2ccc(C(F)(F)F)cc2nc1NCc1ccc(OC)c(OC)c1
inactive: [1] 5.7% | [2] 6.65% | [3] -28% | [4] -23.5% | [5] -24.8%

O=CNC(CSC(=O)c1ccccc1)C(=O)O (centres undefined)
inactive: [1] -0.35% | [2] -3.75% | [3] -7.2% | [4] -11.7% | [5] -12.7%

Nc1[nH]c(=S)[nH]c(=O)c1NS(=O)(=O)c1cccc([N+](=O)[O-])c1
inactive: [1] -14.1% | [2] -10% | [3] -22.1% | [4] -11.4% | [5] 12.8%

Cn1c[n+](-c2ccccc2)c([S-])n1
inactive: [1] -0.05% | [2] 5.05% | [3] 5.15% | [4] -24.9% | [5] -7.4%

O=C1Cn2c(c3c(nc2=O)CCCC3)N1
inactive: [1] -31.1% | [2] -7.3% | [3] -10.3% | [4] -7.95% | [5] 2.1%

O=C(O)C(Br)C(Br)C(=O)Nc1cccc(C(F)(F)F)c1 (centres undefined)
inactive: [1] 17.4% | [2] -5.55% | [3] 14.9% | [4] -2.15% | [5] 24.4%

CCCCCCC(C)NCC(=O)Nc1ccccc1C (centres undefined)
inactive: [1] -2.7% | [2] 14.2% | [3] 25.6% | [4] 59.7% | [5] 30.6%

CCOC(=O)c1ccnc2ccccc12
inactive: [1] -5.05% | [2] -3.75% | [3] 1.1% | [4] 5.65% | [5] 3.7%

N#Cc1ccccc1NC(=O)C(=O)C(C(=O)c1ccccc1F)C1OC(=O)c2ccccc21 (centres undefined)
inactive: [1] -1.1% | [2] -10.8% | [3] -5.25% | [4] -16.2% | [5] -2.4%

COc1ccc(CC(=O)NC(N)=O)cc1
inactive: [1] -6.35% | [2] 2.7% | [3] -12.3% | [4] -6.1% | [5] 5.15%

CC(C)c1ccc(/C=C2/CCCCC2=O)cc1
inactive: [1] -2.55% | [2] -15% | [3] -10.5% | [4] -16.4% | [5] -24.9%

O=C(Nc1ccccc1CCl)Nc1ccccc1CCl (tested in a mixture with another compound)
inactive: [1] 7.6% | [2] 3.35% | [3] -11.4% | [4] -4.1% | [5] 15.4%

O=C1OC(/C=C/c2ccccc2)=NC/1=C\C=C\c1ccccc1
inactive: [1] 24.1% | [2] 14.8% | [3] 14.9% | [4] 6.15% | [5] -1.65%

O=C(O)/C=C/C(=O)Nc1ccc2c(c1)-c1ccccc1C2=O
inactive: [1] 15.9% | [2] 14.4% | [3] 17.9% | [6] 5.25% | [5] 16.6%

CC(=O)c1cc2c(cc1C)C(C)(C)CCC2C (centres undefined)
inactive: [1] -0.75% | [2] -24.8% | [3] -7.3% | [4] 7.35% | [5] 2.3%

C=CCSCC1Nc2cc(Cl)c(S(N)(=O)=O)cc2S(=O)(=O)N1C (centres undefined)
inactive: [1] 22.8% | [2] 12.8% | [3] 8.05% | [4] -3.75% | [5] 2.25%

O=C1c2c(ccc3c2CCCC3)CC12Cc1ccc3c(c1C2=O)CCCC3
inactive: [1] 20.1% | [2] 13.8% | [3] -0.85% | [4] 7% | [5] 12.1%

Cc1ccc(NC(=O)OCC2CC3C=CC2C3)cc1NC(=O)OCC1CC2C=CC1C2 (centres undefined)
inactive: [1] -21.2% | [2] -14.3% | [3] -14.8% | [4] -3.25% | [5] 3.7%

O=C1CSC(c2cccnc2)N1CCN1C(=O)CSC1c1cccnc1 (centres undefined)
inactive: [1] 3.75% | [2] 4.15% | [3] -11.5% | [4] -1.6% | [5] 19.4%

CCCCOC(=O)CNC(=O)OC/C=C/C#CC#C/C=C/COC(=O)NCC(=O)OCCCC
inactive: [1] -20.2% | [2] -35.8% | [3] -24.4% | [4] 0.3% | [5] -19.9%

CCCCOC(=O)c1c(C)c(C)cc(C)c1C
inactive: [1] 18.4% | [2] -7.1% | [3] 6.3% | [4] 5.75% | [5] -9.95%

O=Cc1ccc(C(=O)O)cc1
inactive: [1] -1.35% | [2] -14.6% | [3] 0.25% | [4] -12.8% | [5] -9.6%

NC(CSS(=O)(=O)O)=NCCCCC1CCCCC1
inactive: [1] -6.3% | [2] -2.75% | [3] 7.35% | [4] 0.1% | [5] 16.4%

O=P1(c2ccccc2)c2ccccc2CCc2ccccc21
inactive: [1] 18% | [2] 2.75% | [3] 21.8% | [4] 2.25% | [5] 8.35%

O=C(O)c1ccccc1Nc1nc2ccccc2o1
inactive: [1] -1.85% | [2] 2.15% | [3] -7.05% | [4] 15.2% | [5] 0.25%

CC1=C(C(=O)Nc2ccc(C)cc2)C(c2cccc([N+](=O)[O-])c2)C(C(=O)Nc2ccc(C)cc2)=C(C)N1
inactive: [1] 14.9% | [2] 24.3% | [3] 22.5% | [4] 41% | [5] 4.35%

COC(=O)CC1(CC(=O)O)SCCS1
inactive: [1] -13.6% | [2] 4.3% | [3] 11.5% | [4] 13.5% | [5] -8.25%

CC=C=C(C)CN
inactive: [1] -6.4% | [2] -3.8% | [3] -9.6% | [4] -6.25% | [5] -8.45%

CCOc1ccc(NC(=O)c2cccc(C(=O)Nc3ccc(OCC)cc3)c2)cc1
inactive: [1] -13.8% | [2] -12.3% | [3] -8.15% | [4] -5.35% | [5] -0.7%

CCOc1cc2c(cc1OC)c[n+](C)c1c3cc(OC)c(OC)cc3ccc21
inactive: [1] 22.5% | [2] 10.9% | [3] 15% | [5] 14.6%

CCCCCCCCCCCCCCCCCC1(c2ccccc2)NC(=O)NC1=O (centres undefined)
inactive: [1] 9.5% | [2] 10.3% | [3] 30.5% | [4] 5.8% | [5] -13.1%

Cc1ccc(CC2CC(=O)c3ccccc3C2=O)cc1 (centres undefined)
inactive: [1] -7.6% | [2] 2.95% | [3] -4.55% | [4] 3.65% | [5] -16.4%

COC1c2ccccc2C(C)(C)c2nc3ccccc3cc21 (centres undefined)
inactive: [1] -1.05% | [2] -10% | [3] -4.6% | [4] 1.6% | [5] -3.1%

COC(=O)c1cc(C)n(C)c(=O)c1CNS(=O)(=O)c1ccc(C)cc1
inactive: [1] -1.25% | [2] 6.45% | [3] 0.85% | [4] -2.8% | [5] -12.3%

CCOC(=O)C(CCC(=O)OC)C(=O)OCC
inactive: [1] -2.45% | [2] -1.75% | [6] -28.2% | [4] -5.25% | [5] 1.6%

NC(=S)N1CCCC1
inactive: [1] -2.2% | [2] -22.1% | [6] 7% | [4] 17.6% | [5] 19.3%

CC(=O)OCC12CCC(O1)C1C(=O)OC(=O)C12 (centres undefined)
inactive: [1] -3.85% | [2] -2.25% | [6] -3.4% | [4] -11.1% | [5] 1.05%

CCCCCC#CC1OC1(C)C (centres undefined)
inactive: [1] -2.1% | [2] -8.05% | [6] -27% | [4] 5.95% | [5] -12.2%

CCOC(=O)CCC1(C(=O)OC)C(=O)CCCCCCCC1C(=O)OC (centres undefined)
inactive: [1] -1.85% | [2] -5.65% | [6] 20.6% | [4] 19.4% | [5] 7.3%

NC1(C(=O)O)CCCc2ccccc21 (centres undefined)
inactive: [1] 13.3% | [2] 8.15% | [6] -1.7% | [4] -12.6% | [5] 8.95%

CC1=NN(c2cc(Cl)c(S(=O)(=O)O)cc2Cl)C(=O)C1N=Nc1ccc(S(=O)(=O)O)cc1 (centres undefined)
inactive: [1] -6.3% | [2] -19.8% | [6] 2.05% | [4] -5.8% | [5] -0.9%
